# Source: PubChem BioAssay
# Active and inactive are the calls of the source. The rule behind the calls is not given here.
# Biological target: Pantothenate synthetase (Mycobacterium tuberculosis (strain ATCC 25618 / H37Rv)) (UniProt P9WIL5)
# Test: Coupled enzyme confirmation of inhibitors against recombinant Mtb PanC (AID 375);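 note: 0% = full reaction with vehicle and 100% = no enzyme background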
# Settings: coupled enzyme assay; at 10 µM, active compounds read high
# Pantothenate synthetase (Mycobacterium tuberculosis (strain ATCC 25618 / H37Rv)), sequence (P9WIL5 whole entry, looked up): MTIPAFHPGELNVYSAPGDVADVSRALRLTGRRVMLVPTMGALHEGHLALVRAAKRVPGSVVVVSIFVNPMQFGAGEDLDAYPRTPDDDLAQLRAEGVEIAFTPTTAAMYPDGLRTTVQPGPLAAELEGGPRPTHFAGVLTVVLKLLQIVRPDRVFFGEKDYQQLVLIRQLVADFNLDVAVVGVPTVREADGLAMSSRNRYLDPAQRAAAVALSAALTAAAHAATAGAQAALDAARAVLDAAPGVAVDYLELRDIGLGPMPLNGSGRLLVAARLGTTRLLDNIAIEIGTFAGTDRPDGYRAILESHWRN
row,SMILES,inhibition
1,CCCCOc1ccc(C2C3CN(C(=O)OCC)CC=C3C(C#N)=C(N)C2(C#N)C#N)cc1OC (stereo not given),0% (inactive)
2,C=CCc1cc(OC)ccc1OCC(O)CN1CCN(c2ccc(OC)cc2)CC1 (stereo not given),1% (inactive)
3,O=C1C2CCCN2C(c2ccc(Cl)cc2)N1c1nccs1 (stereo not given),0% (inactive)
4,COc1cccc(Nc2nnc(SCC(=O)N3CC(C)OC(C)C3)s2)c1 (stereo not given),2% (inactive)
5,Cc1cccc(NC(=O)CCCCCN2C(=O)c3ccccc3C2=O)n1,0% (inactive)
6,COC(=O)c1[nH]c2ccc(C)cc2c1NC(=O)CN1CCCc2ccccc21,3% (inactive)
7,c1cc2c(cc1C1CCCN1)OCCCO2 (stereo not given),2% (inactive)
8,N#Cc1c(NC(=O)CSc2nc(N)cc(=O)[nH]2)sc2c1CCCCCC2,0% (inactive)
9,COc1cc(C(=O)NCCc2ccc3c(c2)OCCO3)ccc1OCC(=O)N1CCOCC1,2% (inactive)
10,C=CCn1c(Cc2csc(N)n2)nnc1SCC(=O)OCC,1% (inactive)
11,O=C(O)C1CCCN1S(=O)(=O)c1ccc2ccccc2c1 (stereo not given),3% (inactive)
12,CC1CCC(NC(=O)C2CCN(c3cnccn3)CC2)CC1 (stereo not given),0% (inactive)
13,CC(C)Cn1c(N)c(C(=O)COC(=O)c2ccc3c(c2)OCCO3)c(=O)n(C)c1=O,0% (inactive)
14,CCOc1ccc(N2CC(C(=O)Nc3cccc(C)c3C)CC2=O)cc1 (stereo not given),0% (inactive)
15,O=C(Nc1ccon1)c1cc(-c2ccccc2)nc2ccccc12,0% (inactive)
16,COC(=O)CSc1ncccc1-c1nc2ccccc2[nH]1,0% (inactive)
17,Cc1cc(C(=O)NCCCN2CCOCC2)n(-c2ccccc2)n1,0% (inactive)
18,COc1ccccc1N1CCN(C(CNS(=O)(=O)c2cc(F)ccc2F)c2cccnc2)CC1 (stereo not given),0% (inactive)
19,N[C@@H](Cc1ccccc1)c1nnc2sc(SCc3ccccc3)nn12,1% (inactive)
20,CC1CCc2cc(F)cc3c(O)c(C(=O)NCC4CCCO4)c(=O)n1c23 (stereo not given),2% (inactive)

row,SMILES,inhibition
1,O=C(NCC(c1cccnc1)N1CCN(c2ccccc2)CC1)c1ccc2c(c1)OCO2 (stereo not given),0% (inactive)
2,COCCSc1ccccc1C(=O)Nc1nncs1,0% (inactive)
3,CCOC(=O)c1cnc(C(C)(C)C)[nH]c1=O,10% (inactive)
4,Cc1ccc2c(c1)C(O)(CC(=O)c1ccc3c(c1)OCO3)C(=O)N2 (stereo not given),0% (inactive)
5,CCCc1cc(-c2n[nH]c(C)c2-c2ccc(C(=O)OCC)o2)c(O)cc1O,6% (inactive)
6,CCOC(=O)c1cccc(NC(=O)Cn2cnc3c2c(=O)n(C)c(=O)n3C)c1,4% (inactive)
7,CCc1cc(-c2[nH]ncc2-c2ccc3c(c2)OCO3)c(O)cc1O,0% (inactive)
8,CCc1nnc(NC(=O)CSc2nnc(-c3cc4ccccc4cc3O)n2CC)s1,6% (inactive)
9,COC(=O)c1c(-c2cccs2)csc1NC(=O)CN1CCOCC1,0% (inactive)
10,CN(CC(=O)O)S(=O)(=O)c1cc(Cl)ccc1Cl,1% (inactive)
11,CC(NCCc1ccc(O)cc1)C(O)c1ccc(O)cc1 (stereo not given),0% (inactive)
12,Cc1cc(C)c2c(C)nn(C3CCCCC3)c2n1,0% (inactive)
13,CCOc1ccc(C(=O)N2CCC(C(=O)c3ccc4c(c3)OCCO4)CC2)cc1,7% (inactive)
14,Cc1[nH]c(=O)[nH]c(=O)c1S(=O)(=O)N1c2ccc(F)cc2CCC1C (stereo not given),0% (inactive)
15,CCC(=O)Nc1cc(C)c(NC(=O)C23CC4CC(CC(C4)C2)C3)cn1,5% (inactive)
16,Cc1ccc(N(C(=O)C2CCC(=O)N2)C2(C(=O)NC3CCCCC3)CCCCC2)cc1 (stereo not given),2% (inactive)
17,COc1ccc(S(=O)(=O)N2CCN(CC(=O)Nc3ccc(F)c(F)c3)CC2)cc1,7% (inactive)
18,CCOC(=O)N1CCN(C(=O)CSCC(=O)Nc2nc(-c3ccc(OC)cc3)cs2)CC1,0% (inactive)
19,COc1ccc(N2C(=O)C3C4C=CC(C4)C3C2=O)nn1 (stereo not given),8% (inactive)
20,O=C1CCCC2=C1C(c1cccs1)n1nc(SCc3ccccc3F)nc1N2 (stereo not given),0% (inactive)
